# Compounds with a hit are over-represented: about 2.9% of the library has one in this group of screens.
# ERb SRC1 inh: blocks coactivator binding to human estrogen receptor beta; Q92731; inhibition, % at 25.6 µM; TR-FRET ER-beta LBD / SRC1-Cy5 peptide binding; receptor agonist-loaded with 1 µM estradiol; 86,000 tested, 1.3% active; AID 633;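 active = compounds whose percent inhibition of the receptor-coactivator binding signal exceeds about 50% in the single-dose screen, limit read from the data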;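 also: 0% = receptor plus peptide wells without compound and 100% = peptide-only wells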
# Target sequence (Q92731 whole entry, looked up, the tested form may be a part): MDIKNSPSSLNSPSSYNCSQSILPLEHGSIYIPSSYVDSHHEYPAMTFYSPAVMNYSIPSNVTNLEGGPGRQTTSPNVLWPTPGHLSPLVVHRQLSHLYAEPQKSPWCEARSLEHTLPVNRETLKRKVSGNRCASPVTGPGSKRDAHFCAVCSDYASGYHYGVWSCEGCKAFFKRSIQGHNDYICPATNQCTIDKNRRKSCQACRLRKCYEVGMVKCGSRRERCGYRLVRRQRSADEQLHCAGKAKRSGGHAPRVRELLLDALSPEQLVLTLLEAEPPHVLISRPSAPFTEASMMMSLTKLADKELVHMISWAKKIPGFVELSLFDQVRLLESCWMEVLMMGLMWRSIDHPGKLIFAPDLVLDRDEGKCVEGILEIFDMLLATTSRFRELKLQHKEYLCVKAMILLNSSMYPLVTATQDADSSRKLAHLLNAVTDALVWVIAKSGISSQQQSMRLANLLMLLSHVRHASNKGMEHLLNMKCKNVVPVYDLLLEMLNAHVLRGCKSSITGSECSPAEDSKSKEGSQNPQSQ
# ERa SRC1 inh: blocks coactivator binding to human estrogen receptor alpha; AID 629; P03372; inhibition, % at 25.6 µM; 86,000 tested, 1.7% active; TR-FRET ER-alpha LBD / SRC-1 peptide, estradiol-bound; in the data active = inhibition above about 50%;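 also: 0% = receptor plus peptide control and 100% = peptide only without receptor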
# ERa SRC1 pot: enhances coactivator binding to human estrogen receptor alpha; 86,000 tested, 1.3% active; P03372; AID 639; TR-FRET ERalpha-LBD/SRC-Cy5 coactivator binding, 2 h; 100 = basal binding, no effect; coactivator binding (% of control), % at 25.6 µM; in the data active = activity above about 200%;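 also: binding measured in presence of low estradiol as agonist stimulus; 0% = peptide alone without receptor and 100% = receptor with peptide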
# E-sel TNF inh: TNF alpha driven E-selectin expression inhibition | HUVEC TNFa-induced E-selectin immunofluorescence, high content | inhibition, % at 2 µM | 120,000 tested, 0.71% active | AID 1246;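 active = inhibition above the batch mean plus 3 SD, and confirmed as a hit on visual image review, cut at about 43% in these data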;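 also: 0% = TNF-stimulated DMSO wells and 100% = unstimulated control wells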
# cytoskel mod: alters cytoskeleton assembly in HUVEC cells; inhibition, % at 2 µM; HUVEC TNFa F-actin phalloidin imaging, high content; 91,000 tested, 0.18% active;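 active = inhibition above the batch mean plus 3 SD and confirmed as a hit by visual image inspection, cut at about 30% in these data, passing the limit was not always enough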
# Calb biofilm kill: kills Candida albicans biofilms. C. albicans biofilm + clotrimazole, Alamar Blue. inhibition, % at 6 µM. 85,000 tested, 0.14% active;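 active = inhibition above 20%; inactive = inhibition below 20%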;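 also: preformed 24 hr biofilms exposed to compound for 48 hr; 0% = biofilm without compound and 100% = blank killed by clotrimazole plus chlorhexidine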
# * = called active by the depositor; . = not tested or not shown; [ ] = dose if it differs, or a comment.
SMILES,ERb SRC1 inh,ERa SRC1 inh,ERa SRC1 pot,E-sel TNF inh,cytoskel mod,Calb biofilm kill
c1ccc(C2=Nc3ccccc3SC2c2nc3ccccc3[nH]2)cc1 (stereo not given),-1,3,76,-9,15,0
O=C(CSc1nnc(-c2ccncc2)n1Cc1ccccc1)NC1CCCc2ccccc21 (stereo not given),.,.,.,6,.,.
Cc1cc(Oc2ccc(=O)n(C)n2)nc(=S)[nH]1,.,.,.,-13,.,.
Cc1c(C(=O)Nc2ccncc2)sc2nc(-c3ccccc3)cn12,-4,14,214*[fluorescence artefact?],-8,.,3
Cc1ccc(Cc2cnc(NC(=O)/C(C#N)=C/c3ccc(-c4ccccc4[N+](=O)[O-])o3)s2)cc1,.,.,.,51*,-9,.
Cc1cc(=O)oc2cc(OC(=O)CCCCCN3C(=O)c4ccccc4C3=O)ccc12,.,.,.,-15,.,.
CCCCN(C)C/C(O)=C(\C#N)c1nc(-c2ccccc2)cs1,-3,0,105,10,-3,2
COc1ccc(N2CCN(C(=O)CCCn3c(=O)[nH]c4ccsc4c3=O)CC2)cc1,75*,-4,104,-6,8,8
Cc1ccc(OCC(=O)Nc2ccc(Cl)cc2)c(-n2nc3ccccc3n2)c1,.,.,.,-33,18,.
O=S(=O)(NCC(c1cccnc1)N1CCN(c2ccccc2)CC1)c1cc(F)ccc1F (stereo not given),-1,7,66,3,8,11
CCCc1cc(N2CCN(c3ccccn3)CC2)n2nc(C)c(-c3ccccc3)c2n1,25,5,242*[fluorescence artefact?],.,-38,5
COc1cc(-c2nc(-c3ccc(NC(=O)c4ccc(Br)o4)cc3)no2)cc(OC)c1OC,33,72*[fluorescence artefact?],227*[fluorescence artefact?],-15,-2,2
CN1CCN(Cc2c(O)ccc3occ(C(=O)c4ccccc4)c23)CC1,-3,-4,110,-8,-16,4
CCOC(=O)C1CCCN(Cc2ccccc2F)C1 (stereo not given),-7,10,135,75*,.,-10
CCOC(=O)c1oc2ccccc2c1NC(=O)c1ccc(Cl)s1,11,-5,138,-5,-23,2
COc1ccc(C2=NOC3(CC(=O)N(c4ccc5ccccc5c4)C3=O)C2)c(OC)c1 (stereo not given),.,.,.,0,-10,.
COc1ccc(NC(=O)N(CCCN2CCOCC2)Cc2cccnc2)c(OC)c1,-2,-4,102,61*,-7,15
COc1ccc2nc3oc(C(=O)N4CCN(c5cccc(C(F)(F)F)c5)CC4)cc3cc2c1,37,66*,118,.,8,5
CCc1ccc2[nH]c(=O)c(C3C(C#N)=C(N)Oc4c3ccc3cccnc43)cc2c1 (stereo not given),50*,80*,76,11,-1,10
CSc1cc(-c2ccc(Cl)cc2)n(Cc2ccccc2)c(=O)c1C#N,35,54*[fluorescence artefact?],164,1,.,-1
Cc1nnc(NC(=O)CSc2nc3c(c(=O)n2CCc2ccccc2)SC(C)C3)s1 (stereo not given),17,69*,83,-15,.,8
O=C(Nc1ccccc1)c1ccc(N2CCN(c3ccccn3)CC2)c(S(=O)(=O)N2CCOCC2)c1,27,27,340*[fluorescence artefact?],5,8,0
N#C/C(C(=O)NCc1ccco1)=C1/SC(Cc2ccc(Cl)cc2)C(=O)N1c1ccccc1 (stereo not given),-17,-16,83,-4,-6,3
CCOC(=O)c1cc2sc(C)cc2n1CC(=O)NCCc1ccccc1,-10,-41,932*[fluorescence artefact?],4,16,3
CCOC(=O)C1CCN(C(=O)Nc2ccc3nc(-c4ccco4)c(-c4ccco4)nc3c2)CC1,95*[fluorescence artefact?],96*[fluorescence artefact?],31,-8,9,7
SMILES,ERb SRC1 inh,ERa SRC1 inh,ERa SRC1 pot,E-sel TNF inh,cytoskel mod,Calb biofilm kill
O=C1NC(c2ccccn2)Nc2sc3c(c21)CCC3 (stereo not given),8,-7,83,14,-8,-1
CN1CCC(N(C)C(=S)NC(=O)C23CC4CC(CC(C4)C2)C3)CC1,.,.,.,79*,.,.
COc1ccc(-c2cc(C(=O)Nc3cccc(C(C)=O)c3)no2)cc1,10,16,228*[fluorescence artefact?],-13,8,-2
COc1ccc(NC(=O)Cn2c(-c3ccccc3)cn(-c3ccc(C)cc3)c2=O)cc1,4,5,201*,.,-4,4
CCOC(=O)c1sc(Nc2ccccc2)nc1C,4,-5,97,5,2,3
O=c1oc2ccccc2n1Cc1ccccc1Cl,33,18,67,.,.,21*
Cc1ccc(N2C(=O)CC(Cc3cc(C)cc(C)c3)C2=O)cc1 (stereo not given),.,.,.,-18,.,.

# From PubChem BioAssay
